Bioassay records as filed in PubChem.
This is a sample that favours compounds with a hit; in the whole collection about 2.8% have one here.
Pol iota inh – DNA polymerase iota (human) inhibition | Q9UNA4 | Pol iota fluorescent replication assay, 10 min | Potency, µM (doses to about 115 µM), most hits filed as inhibitors | AID 588590 | 390,000 compounds, 1% hits
Target sequence (Q9UNA4 whole entry, looked up): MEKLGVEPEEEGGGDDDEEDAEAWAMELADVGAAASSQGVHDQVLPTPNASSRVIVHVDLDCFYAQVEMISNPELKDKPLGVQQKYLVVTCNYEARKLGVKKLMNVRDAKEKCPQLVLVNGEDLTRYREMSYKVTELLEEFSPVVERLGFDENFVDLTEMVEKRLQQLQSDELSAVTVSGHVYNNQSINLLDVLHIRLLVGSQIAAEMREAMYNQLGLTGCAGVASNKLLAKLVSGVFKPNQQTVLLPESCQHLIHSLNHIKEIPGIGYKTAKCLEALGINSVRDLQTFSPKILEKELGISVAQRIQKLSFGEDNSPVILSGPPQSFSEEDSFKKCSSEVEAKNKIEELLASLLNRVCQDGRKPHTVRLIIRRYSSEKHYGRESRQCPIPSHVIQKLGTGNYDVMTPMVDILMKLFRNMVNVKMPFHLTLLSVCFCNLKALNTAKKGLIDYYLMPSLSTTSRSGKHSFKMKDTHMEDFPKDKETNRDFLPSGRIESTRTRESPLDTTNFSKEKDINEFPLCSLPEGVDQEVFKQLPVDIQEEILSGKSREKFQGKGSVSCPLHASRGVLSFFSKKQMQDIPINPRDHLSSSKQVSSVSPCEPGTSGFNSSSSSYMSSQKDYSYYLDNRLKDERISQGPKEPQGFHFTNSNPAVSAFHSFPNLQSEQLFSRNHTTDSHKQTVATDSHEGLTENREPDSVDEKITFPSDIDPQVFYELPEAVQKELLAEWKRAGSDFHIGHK
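Pol iota at 10 nM preincubated 15 min with compounds at room temperature; reaction started with fluorescent substrate, 50 nM final. Fluorescence read kinetically at 0 and 10 min; buffer-only wells as negative control.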
PI4K2A block – PI4K2A (human) kinase inhibition | Q9BTU6 | purified PI4K2A, ADP-Glo luminescence, 1 h; active compounds read low | activity change, negative = inhibition, % at 76.9 µM | 420,000 compounds, 0.13% hits; in the data active = activity change below about -50%; inconclusive = mostly about -30% to -49%
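PI4K2A activity was measured by ADP-Glo luminescence: enzyme (4 ug/mL stock) and phosphatidylinositol (1.2 mM stock) in Tris pH 7.5/MgCl2/EGTA/Triton X-100 buffer were reacted with ATP (300 microM stock) for one hour at ambient temperature.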
POLK inh – blocks human DNA polymerase kappa activity; Q9UBT6; purified Pol kappa, fluorescent DNA synthesis assay, 10 min; Potency, µM (highest dose often 107 µM), hits mostly inhibitors; 400,000 compounds, 0.53% hits
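10 nM Pol kappa preincubated 15 min at room temperature with compounds, then reaction started with substrate at 50 nM final. Fluorescence read kinetically at 0 and 10 min; buffer-only wells served as negative control.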
POLB inh – inhibitors of human DNA polymerase beta. P06746. Pol beta primer extension/strand displacement, fluorescence kinetic. Potency, µM (titrated, usually from 114 µM), usual class: inhibitors. 340,000 compounds, 1.3% hits. AID 485314
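Human Pol beta at 10 nM; strand-displacement substrate 50 nM final. Compound exposure 15 min at room temperature before start, reaction 10 min at room temperature.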
POLH inh – inhibitors of human DNA polymerase eta; 390,000 compounds, 1.2% hits; Potency, µM (highest dose often 114 µM), usual class: inhibitors; Q9Y253; recombinant Pol eta, fluorescent DNA replication assay
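Pol eta at 10 nM preincubated with compounds 15 min at room temperature; reaction started with fluorescent substrate (50 nM final) and read kinetically at 0 and 10 min.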
PI5P4Ka inh – PI5P4K alpha (human) kinase inhibition | PI5P4Kalpha enzyme, ADP-Glo luminescence, 60 min; active compounds read low | 330,000 compounds, 1.2% hits | P48426 | max response, %; active = max response of -50% or lower; inconclusive = between -30% and -50%; inactive = -30% or higher; also: value at the top dose of about 77 µM
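Single end-point luminescence (ADP-Glo) quantified ADP from PI5P4Kalpha turnover; ATP 5 microM final, 1 h at RT, 0.1% CHAPS and 0.28 mM EGTA in HEPES pH 7.4.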
A number is an active result; . = inactive; ? = inconclusive; / = no result given; [ ] = dose if it differs, or a comment. Unless noted, calls follow the shape of the dose curve; as a rule, active = well fitted inhibition curve with a large enough effect; inconclusive = small, poorly fitted or top-dose-only effect, or another doubt; inactive = no such curve, though single readings can be large or run the other way.

SMILES	Pol iota inh	PI4K2A block	POLK inh	POLB inh	POLH inh	PI5P4Ka inh
CC1=CC(=O)C(C(C)C)=C/C1=N\OS(=O)(=O)c1ccccc1	/	.	/	/	/	/
Cc1cc(C)nc(NC(=O)CSc2nn(-c3ccccc3)c(=S)s2)n1	?	.	.	39.8µM	.	.
Oc1c(Cl)cc(Cl)cc1/C=N/NC(=S)NC1CC2C=CC1C2 (stereo not drawn)	?	.	.	.	.	-61.1
O=C(c1cc(Cl)cc(Cl)c1)N1CC[C@H]2[C@H](CCCN2Cc2cc(F)cc(F)c2)C1	/	.	/	/	/	/
COCCNC(=O)/C(C#N)=C/c1ccc(O)c([N+](=O)[O-])c1	.	.	.	.	.	?
COc1cc(S(N)(=O)=O)cc(C(=O)O)c1OC	/	.	/	/	/	/
Cc1ccc2[nH]c3ccccc3c(=O)c2c1	.	.	.	?	.	.
COc1cccc(C(=O)NC2CC3CCCC(C2)N3CC(=O)Nc2ccccc2)c1 (stereo not drawn)	?	.	.	39.8µM	?	.
COc1cccc(NC(=O)CN(C)C(=O)CCc2nc3sc4c(c3c(=O)[nH]2)CCCC4)c1	28µM	.	.	35µM	22µM	?
CSc1cccc(NC(=O)CN(c2ccccc2)S(=O)(=O)N(C)C)c1	?	.	.	10µM	?	/
O=C(Cn1sc2ccccc2c1=O)Nc1ccc(Br)cc1	/	.	/	/	.	-83.1
CC(=O)c1ccc(S(=O)(=O)N2CCN(C(C)=O)CC2)cc1	.	.	.	.	22µM	.
C=CC(=O)Nc1cccc(Oc2ccnc3[nH]ccc23)c1	?	.	.	/	?	-72
C[N+](C)(CCCCCI)c1ccc(/C=C/c2nc3ccccc3s2)cc1	79µM	/	45µM	/	/	/
O=C(Nc1ccc2c(c1)C(=O)NC2=O)c1cccc(C(F)(F)F)c1	?	.	.	79.4µM	.	.
Cc1cc(C)c2oc(C(=O)Nc3nc4ccc(Cl)cc4s3)cc(=O)c2c1	.	.	.	.	.	/
O=C(C[n+]1cc(Br)cc2ccccc21)c1ccccc1	.	.	.	.	.	.
O=C(OCC(=O)c1ccc(Cl)s1)c1cnccn1	?	.	.	?	?	-52.4
CC(C)OC(=O)C1Cc2ccccc2CN1S(=O)(=O)c1cccs1 (stereo not drawn)	?	.	.	32µM	?	.
O=C(CSc1c2c(nc3ccc(Cl)cc13)CCCC2)N1CCCCC1	.	.	.	.	.	/
CCCCN1CCCC1C(=O)Nc1c(C)cc(C)cc1C (stereo not drawn)	/	.	.[19.4 µM]	/	/	/
Cc1ccc(-n2c(SCC(=O)N/N=C/C=C\c3ccco3)nnc2-c2ccccc2)cc1	/	.	/	/	/	/
O=C(COc1ccc2oc(-c3ccccc3)cc(=O)c2c1)NCc1ccco1	?	.	.	22µM	?	.
CCC1=NN2C(=N)/C(=C\c3cccn3-c3ccc(Cl)cc3)C(=O)N=C2S1	?	.	.	28µM	?	.
C#CCOCCOCCOCCNc1nc(N2CCN(C(=O)[C@H]([C@@H](C)CC)n3cc([C@@H](N)CC(C)C)nn3)CC2)nc(N2CCN(C(=O)[C@H](CCCCN)n3cc([C@@H](N)C(C)CC)nn3)CC2)n1 (stereo partly drawn)	?	.	.	.	.	.
SMILES	Pol iota inh	PI4K2A block	POLK inh	POLB inh	POLH inh	PI5P4Ka inh
C#CCOCCOCCOCCNc1nc(N2CCN(C(=O)CCCCCCCCCCNC(=O)[C@H]([C@@H](C)CC)n3cc(CCCCN=C(N)N)nn3)CC2)nc(N2CCN(C(=O)CCCCCCCCCCNC(=O)[C@H](CCCCN)n3cc(C)nn3)CC2)n1	?	.	.	/	?	-89.4
Nc1ccc(Nc2nc3ccccc3[nH]2)cc1	.	.	.	.	.	-52
Cc1ccn2c(=O)nc(SCC(=O)N3CCN(c4ccccc4)CC3)nc2c1	50µM	.	.	/	20µM	?
O=[N+]([O-])c1ccc2[nH]c(=S)sc2c1	.	.	.	/	.	-75.0
Cc1ccc2[nH]c(=O)c(CN(CCO)Cc3nnnn3Cc3ccco3)cc2c1	.	/	.	/	/	/
C[C@@H]1CN([C@@H](C)CO)C(=O)CCCn2nncc2CO[C@H]1CN(C)S(=O)(=O)c1cccc(F)c1	/	.	/	/	.	.
CCCCCC(=O)Cc1cc(O)cc(O)c1C(=O)Oc1cc(CC(=O)CCCCC)c(C(=O)O)c(OC)c1	/	/	.	/	/	/
Cc1ccc(-c2cc(C(=O)Nc3ccc(S(=O)(=O)Nc4nccs4)cc3)c3ccccc3n2)c(C)c1	?	.	.	.	35µM	?
O=C1C(Cl)=C(NCCN2CCOCC2)C(=O)c2ccccc21	.	.	.	.	.	.
Cn1nc2sc3ccccc3n2c(=O)c1=O	.	.	.	.	.	.
